# Results taken from PubChem BioAssay (NCATS).
# Inconclusive results are not listed. A call without a number means that no potency is given here. Activity calls are given as the source filed them. Calls come from the whole dose curve; as a rule, active = well fitted curve in the direction sought with a large enough effect; inconclusive = small, poorly fitted or top-dose-only effect, or another doubt; inactive = no such curve, though single readings can be large; an effect the other way counts as inactive or inconclusive. Numbered stars: 1 amine (or outer) side, 2 acyl side, 3 side chain; on linkers, the order of the positions; unused ones are H or OH. Bridge positions count the residues as written; N and C are the ends. Square brackets hold non-standard residues; d marks the D form. Peptide text beside a SMILES is read from it. I, II: the chains in the order shown. Actinocin(9to1) = Cc1c2oc3c(C)ccc(C(=O)[*:1])c3nc-2c(C(=O)[*:2])c(N)c1=O; NMeV = CN[C@H](C(=O)O)C(C)C; Sar = CNCC(=O)O
# System: not listed separately
# Assay: qHTS Assay for Identification of Small Molecule Agonists for Thrombopoietin (TPO) Signaling Pathway (AID 917)
# Settings: TPO signaling pathway reporter cells, agonist qHTS, stimulated with TPO at its EC50; series mostly up to 38.5 µM
# Outline: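 Murine Ba/F3 cells stably expressing human TPO receptor and a Glycoprotein IIb promoter–luciferase reporter were IL-3-starved overnight, then treated with compounds plus TPO (26 pM final, its EC50) for 24 hrs at 37 C; luminescence was read.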
row,SMILES,outcome
1,N[C@@H](Cc1cnc[nH]1)C(=O)O,inactive
2,Nc1cc(Cl)c(NC2=NCCN2)c(Cl)c1,inactive
3,O=C1CCC(c2ccc(-n3ccnc3)cc2)=NN1,inactive
4,C[C@@H]1C(=O)NC2=Nc3cccc(Cl)c3CN21,inactive
5,CN1[C@@H]2CC[C@H]1CC(OC(=O)c1c[nH]c3ccccc13)C2 (stereo not given in full),inactive
6,Oc1cc(O)c2c(c1)O[C@H](c1ccc(O)c(O)c1)[C@H](O)C2,inactive
7,CN1CCC[C@@H]1c1cccnc1,inactive
8,C[C@]12CC[C@@H]3c4ccc(O)cc4CC[C@H]3[C@@H]1CC[C@@H]2O,inactive

# System: not listed separately
# Assay: Cell Viability - LYMP2-001 (AID 921); note: nearly all actives have a fitted effect of over 70% in size; note: potency is the fitted concentration of half-maximal effect
# Settings: LYMP2-001 lymphoblastoid cell viability; series mostly up to 92.2 µM
# Outline: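 Human lymphoblastoid cells (Coriell), 2500 per well, were preincubated 5 hr at 37 C, then exposed to compounds in complete medium for 24 hr at 37 C. Cellular ATP was read by CellTiter-Glo luminescence; AC50 from Hill fits of concentration-response data.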
row,SMILES,Potency
1,COc1cccc2c1C(=O)c1c(O)c3c(c(O)c1C2=O)C[C@@](O)(C(C)=O)C[C@@H]3O[C@H]1C[C@H](N)[C@H](O)[C@H](C)O1,1580 nM (active)
2,CC(=O)O[C@]1(C(C)=O)CC[C@H]2[C@@H]3C[C@H](C)C4=CC(=O)CC[C@]4(C)[C@H]3CC[C@@]21C,31600 nM (active)
3,O=C(O)CCCCC(=O)O,inactive
4,CC(O)C(=O)O (stereo not given),inactive
5,COc1cccc2c1C(=O)c1c(O)c3c(c(O)c1C2=O)C[C@@](O)(C(=O)CO)C[C@@H]3O[C@H]1C[C@H](N)[C@H](O)[C@H](C)O1,501 nM (active)

# System: not listed separately
# Assay: Confirmation and Secondary Assay for Modulators of Hemoglobin Beta Chain Splicing at IVS2 705 locus (AID 930);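 note: HeLa cells stably expressing the EGFP-705 splicing reporter; GFP fluorescence per well restored by corrected splicing of the IVS2-705 intron in EGFP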
# Settings: HeLa EGFP-705 splicing reporter, GFP fluorescence, 48 h; series mostly up to 46.1 µM
# Outline: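 HeLa cells stably carrying EGFP interrupted by mutant beta-globin intron 2 (IVS2-705) treated 2 days at 37C with compound; 500 nM antisense PNA as control. Correct splicing read as total peak GFP intensity per well by laser-scanning cytometry.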
row,SMILES,outcome
1,c1ccc(-c2ccc(C(c3ccccc3)n3ccnc3)cc2)cc1 (stereo not given),inactive
2,CCCCCCCCCCCCCCCCOP(=O)([O-])OCC[N+](C)(C)C,inactive
3,Oc1ccc(Cl)c2cccnc12,inactive
4,OCc1ccccc1O,inactive
5,CCCC(=O)Nc1ccc(OCC(O)CNC(C)C)c(C(C)=O)c1 (stereo not given),inactive
6,Cc1ccnc(NS(=O)(=O)c2ccc(N)cc2)n1,inactive
7,CN(C)CC/C=C1\c2ccccc2Sc2ccc(Cl)cc21,inactive
8,CCCCc1nc(Cl)c(CO)n1Cc1ccc(-c2ccccc2-c2nn[nH]n2)cc1,inactive
9,Cc1ccc(C(=O)C(C)CN2CCCCC2)cc1 (stereo not given),inactive
10,CNCCC=C1c2ccccc2CCc2ccccc21,inactive
11,COc1ccc(OC)c(C(O)CNC(=O)CN)c1 (stereo not given),inactive
12,CC(=O)N(O)CCCCCNC(=O)CCC(=O)N(O)CCCCCNC(=O)CCC(=O)N(O)CCCCCN,inactive

# Molecular target: Muscarinic acetylcholine receptor M1 (Rattus norvegicus) (UniProt P08482)
# Sequence (P08482 whole entry, looked up): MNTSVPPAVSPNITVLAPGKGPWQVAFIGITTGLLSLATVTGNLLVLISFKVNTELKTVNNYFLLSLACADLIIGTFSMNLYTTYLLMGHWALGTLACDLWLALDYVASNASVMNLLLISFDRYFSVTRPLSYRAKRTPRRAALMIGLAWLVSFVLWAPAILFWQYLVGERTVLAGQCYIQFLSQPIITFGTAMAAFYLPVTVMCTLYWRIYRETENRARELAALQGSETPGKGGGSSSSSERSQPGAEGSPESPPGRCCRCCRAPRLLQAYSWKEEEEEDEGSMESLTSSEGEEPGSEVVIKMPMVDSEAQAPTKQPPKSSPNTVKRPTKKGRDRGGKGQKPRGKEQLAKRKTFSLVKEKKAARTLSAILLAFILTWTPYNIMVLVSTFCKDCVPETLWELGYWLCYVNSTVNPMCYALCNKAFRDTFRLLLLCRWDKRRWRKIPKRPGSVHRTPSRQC
# Assay: qHTS Assay for Antagonists of Acetylcholine Muscarinic M1 Receptor: Kinetic Measurement of Intracellular Calcium Response (AID 943);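 note: Fluo-4 calcium signal as peak divided by basal fluorescence over 4 min; nearly all actives have a fitted effect of over 75% in size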
# Settings: M1-expressing cells, kinetic intracellular calcium fluorescence; series mostly up to 35.3 µM
# Outline: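 Rat M1-CHO cells, 2000/well, overnight → Fluo-4 no-wash dye with probenecid, 1 h 37C → compound 10 min, room temp → basal read 6 s → carbachol EC80 (100 nM) → 4 min kinetic read; peak/basal.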
row,SMILES,outcome
1,N[C@@H](Cc1cnc[nH]1)C(=O)O,inactive
2,O=C1CCC(c2ccc(-n3ccnc3)cc2)=NN1,inactive
3,C[C@@H]1C(=O)NC2=Nc3cccc(Cl)c3CN21,inactive
4,Oc1cc(O)c2c(c1)O[C@H](c1ccc(O)c(O)c1)[C@H](O)C2,inactive

# Molecular target: Muscarinic acetylcholine receptor M1 (Rattus norvegicus) (UniProt P08482)
# Assay: qHTS Assay for Antagonists of Acetylcholine Muscarinic M1 Receptor: Measurement of IP-One Response (AID 944); note: nearly all actives have a fitted effect of over 75% in size; note: potency is the fitted concentration of half-maximal effect
# Settings: CHO-M1 cells, IP-One HTRF, antagonist mode; series mostly up to 46.1 µM
# Outline: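 M1-CHO (rat), 2000 cells/well, overnight recovery; cpd 10 min; carbachol EC80 (200 nM), 30 min, HEPES buffer + 50 mM LiCl pH 7.4; IP-One HTRF, Ex 337, Em 620/665 nm.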
row,SMILES,Potency
1,N[C@@H](Cc1cnc[nH]1)C(=O)O,inactive
2,COc1cc(NS(C)(=O)=O)ccc1Nc1c2ccccc2nc2ccccc12,10000 nM (active)
3,CC(C)COC(=O)OCN1C(=O)CN(CCN2CC(=O)N(COC(=O)OCC(C)C)C(=O)C2)CC1=O,inactive
4,Nc1cc(Cl)c(NC2=NCCN2)c(Cl)c1,inactive
5,O=C1CCC(c2ccc(-n3ccnc3)cc2)=NN1,inactive
6,C[C@@H]1C(=O)NC2=Nc3cccc(Cl)c3CN21,inactive
7,Oc1cc(O)c2c(c1)O[C@H](c1ccc(O)c(O)c1)[C@H](O)C2,inactive

# Molecular target: Pyruvate kinase (Leishmania mexicana) (UniProt Q27686)
# Assay: qHTS Validation Assay for Inhibitors of Leishmania Mexicana Pyruvate Kinase (AID 945)
# Settings: purified L. mexicana pyruvate kinase, enzyme activity, E451W mutant enzyme; series mostly up to 57.5 µM
# Outline: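 Eight-point qHTS titrations in triplicate, data normalized to DMSO neutral control. Reaction: 0.2 nM LmPYK E451W mutant, 0.5 mM PEP, 0.1 mM ADP, 7 mM MgCl2, pH 7.2, one hour at room temperature; luminescent ATP detection.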
row,SMILES,outcome
1,N[C@@H](Cc1cnc[nH]1)C(=O)O,inactive
2,CC(C)COC(=O)OCN1C(=O)CN(CCN2CC(=O)N(COC(=O)OCC(C)C)C(=O)C2)CC1=O,inactive
3,Nc1cc(Cl)c(NC2=NCCN2)c(Cl)c1,inactive
4,O=C1CCC(c2ccc(-n3ccnc3)cc2)=NN1,inactive
5,C[C@@H]1C(=O)NC2=Nc3cccc(Cl)c3CN21,inactive
6,CN1[C@@H]2CC[C@H]1CC(OC(=O)c1c[nH]c3ccccc13)C2 (stereo not given in full),inactive
7,Oc1cc(O)c2c(c1)O[C@H](c1ccc(O)c(O)c1)[C@H](O)C2,inactive
8,CN1CCC[C@@H]1c1cccnc1,inactive
9,CCCC1O[C@@H]2C[C@H]3[C@@H]4CCC5=CC(=O)C=C[C@]5(C)[C@H]4[C@@H](O)C[C@]3(C)[C@]2(C(=O)CO)O1 (stereo not given in full),inactive
10,CNCCC=C1c2ccccc2CCc2ccccc21,inactive
11,C[C@]12CC[C@@H]3c4ccc(O)cc4CC[C@H]3[C@@H]1CC[C@@H]2O,inactive

# System: not listed separately
# Assay: MultiTox-Fluor Cytotoxicity Assay - LYMP1-001 - Dead Cells (AID 946);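 note: cells exposed to compound for 16 h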; note: potency is the fitted concentration of half-maximal effect
# Settings: LYMP1-001 lymphoblastoid cells, dead-cell protease fluorescence; series mostly up to 92.2 µM
# Outline: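 In this qHTS, 15 uM tetraoctylammonium bromide defined 100% and DMSO defined basal activity. Lymphoblastoid cells (LYMP1-001, 2500 per well) received compound for 16 hr at 37 C before a fluorogenic dead-cell substrate readout at 485/520 nm.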
row,SMILES,Potency
1,COc1cccc2c1C(=O)c1c(O)c3c(c(O)c1C2=O)C[C@@](O)(C(C)=O)C[C@@H]3O[C@H]1C[C@H](N)[C@H](O)[C@H](C)O1,501 nM (active)
2,CC(=O)O[C@]1(C(C)=O)CC[C@H]2[C@@H]3C[C@H](C)C4=CC(=O)CC[C@]4(C)[C@H]3CC[C@@]21C,inactive
3,O=C(O)CCCCC(=O)O,inactive
4,"Cc1c2oc3c(C)ccc(C(=O)N[C@@H]4C(=O)N[C@H](C(C)C)C(=O)N5CCC[C@H]5C(=O)N(C)CC(=O)N(C)[C@@H](C(C)C)C(=O)O[C@@H]4C)c3nc-2c(C(=O)N[C@@H]2C(=O)N[C@H](C(C)C)C(=O)N3CCC[C@H]3C(=O)N(C)CC(=O)N(C)[C@@H](C(C)C)C(=O)O[C@@H]2C)c(N)c1=O (I: T[dV]P[Sar][NMeV] / II: T[dV]P[Sar][NMeV]; ester I:1-I:C, II:1-II:C; linker I:N-II:N via Actinocin(9to1))",12.6 nM (active)
5,CC(O)C(=O)O (stereo not given),inactive
6,COc1cccc2c1C(=O)c1c(O)c3c(c(O)c1C2=O)C[C@@](O)(C(=O)CO)C[C@@H]3O[C@H]1C[C@H](N)[C@H](O)[C@H](C)O1,2510 nM (active)
7,Oc1ccc(Cl)cc1Sc1cc(Cl)ccc1O,inactive
8,C[C@]12CC[C@@H]3c4ccc(O)cc4CC[C@H]3[C@@H]1CC[C@@H]2O,inactive
